Shn3 inh set2 = reduces Shn3 3'UTR luciferase signal in osteoblasts | Clone20 osteoblast Shn3 3'UTR firefly luciferase, 24 h | inhibition, % at 12.5 µM | 0.52% of 360,000 active;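 active means mean inhibition of at least 75% with every replicate also reaching 75%; inconclusive means mean inhibition at least 75% but some replicate below; inactive means mean inhibition below 75%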;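 further: 0% = median of neutral control wells and 100% = pilot-screen positive control compound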
Gli-Sufu antag = Gli-Sufu pathway antagonism; Sufu-KO-LIGHT fibroblasts, Gli luciferase reporter luminescence; inhibition, % at 5 µM; 0.74% of 340,000 active; AID 588413;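 active means inhibition above about 55%, limit read from the data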;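 further: 0% = DMSO-treated cells and 100% = wells with medium but no cells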
Jurkat NFkB inh = lowers PMA/ionomycin-induced NF-kB signal in Jurkat cells. PMA/ionomycin-induced NF-kB luciferase reporter, luminescence. inhibition, % at 4 µM. 0.53% of 330,000 active; in the data active means inhibition above about 50%
Mdm2 MdmX PPI = disrupts the human Mdm2-MdmX interaction; SaOS-2 split-luciferase Mdm2/MdmX complementation, luminescence; inhibition, % at 8 µM; 3% of 330,000 active; AID 485346;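 active means inhibition of at least 50% at 8 µM in the primary screen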
Target sequence (O15151 whole entry, looked up): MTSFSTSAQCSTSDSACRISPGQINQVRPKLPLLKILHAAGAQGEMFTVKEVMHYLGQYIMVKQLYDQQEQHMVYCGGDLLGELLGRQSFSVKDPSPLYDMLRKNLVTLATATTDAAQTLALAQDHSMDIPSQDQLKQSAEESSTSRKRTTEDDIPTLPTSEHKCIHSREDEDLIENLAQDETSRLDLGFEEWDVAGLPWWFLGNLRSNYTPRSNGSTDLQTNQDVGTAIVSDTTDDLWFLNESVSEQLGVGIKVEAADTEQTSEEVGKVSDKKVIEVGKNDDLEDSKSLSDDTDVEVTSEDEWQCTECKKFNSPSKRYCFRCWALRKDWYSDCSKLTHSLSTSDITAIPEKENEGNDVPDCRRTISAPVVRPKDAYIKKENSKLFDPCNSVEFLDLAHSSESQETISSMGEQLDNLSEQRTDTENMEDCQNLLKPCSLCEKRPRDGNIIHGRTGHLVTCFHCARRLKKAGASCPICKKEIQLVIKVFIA
Target sequence (Q00987 whole entry, looked up): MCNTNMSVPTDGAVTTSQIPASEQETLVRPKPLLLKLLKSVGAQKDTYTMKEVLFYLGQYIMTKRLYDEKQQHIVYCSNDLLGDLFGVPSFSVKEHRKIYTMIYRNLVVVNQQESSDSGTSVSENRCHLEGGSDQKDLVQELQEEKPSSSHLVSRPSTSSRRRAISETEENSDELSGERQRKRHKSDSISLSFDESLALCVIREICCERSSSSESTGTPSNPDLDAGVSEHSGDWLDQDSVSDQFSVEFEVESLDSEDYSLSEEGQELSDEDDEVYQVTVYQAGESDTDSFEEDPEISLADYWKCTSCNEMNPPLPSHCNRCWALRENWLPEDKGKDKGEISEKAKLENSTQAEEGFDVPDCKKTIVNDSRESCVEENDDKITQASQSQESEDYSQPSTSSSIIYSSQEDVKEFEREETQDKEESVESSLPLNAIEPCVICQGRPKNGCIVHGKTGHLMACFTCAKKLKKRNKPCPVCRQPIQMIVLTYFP
697 NFkB inh = inhibitors of the PMA/ionomycin-induced NF-kB reporter in 697 B cells; inhibition, % at 4 µM; 697 B-cell NF-kB luciferase reporter, 16 h; 0.33% of 330,000 active; in the data active means inhibition above about 35%
Mdm2-MdmX conf = confirmation of human Mdm2/MdmX interaction inhibitors. AID 489028. Mdm2-MdmX binding, luminescent assay. shares compounds with Mdm2 MdmX PPI. inhibition, % at 8 µM. 55% of 10,000 active; in the data active means inhibition above about 40%
FLuc counter = counter-screen for Mdm2/MdmX inhibitors: full-length luciferase | SaOS-2 full-length luciferase counterscreen, luminescence | inhibition, % at 8 µM | 77% of 6,200 active | shares compounds with Mdm2 MdmX PPI | AID 504607;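 active means mean inhibition at 8 µM reaching about 37%, which flags the compound as non-specific, limit read from the data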;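 further: p53-null SaOS-2 cells with luciferase driven by a doxycycline-inducible promoter; compound on cells about two nights before reading with doxycycline added after day one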
Starred values were filed as active, the others as inactive; u = inconclusive; x = not tested or not shown. The list is not random: actives were taken first. Their share in the collection is about 3.8%.

SMILES	Shn3 inh set2	Gli-Sufu antag	Jurkat NFkB inh	Mdm2 MdmX PPI	697 NFkB inh	Mdm2-MdmX conf	FLuc counter
CNC[C@@H](C)NC[C@@H](Cc1ccccc1)NCCc1ccccc1	17	5	1	69*	6	36	x
COc1ccc(NC(=O)CN(C)C(=O)c2cc(-c3cccs3)nn2-c2ccccc2)cc1	-4	6	4	27	20	x	x
COc1ccc2[nH]c(=O)c(CN(c3ccccc3OC)S(=O)(=O)c3ccccc3)cc2c1	6	x	25	60*	-2	38	89*
O=C(NCCc1c[nH]c2ccccc12)Nc1cccc2ccccc12	0	7	8	6	-23	x	x
CC(C)(C)c1nc2ccccc2c2nnc(SCC(=O)Nc3nccs3)n12	-10	-1	37	68*	-57	60*	50*
CCCn1c(N)c(N(CCOC)C(=O)COC(=O)COc2c(C)cc(C)cc2C)c(=O)[nH]c1=O	-8	x	x	x	x	x	x
C=CCc1cccc(/C=N/NC(=O)CCC(=O)Nc2ccc(F)cc2)c1O	79	3	24	71*	-3	64*	17
CN1CCN(C(c2ccc(Br)cc2)c2cc(Cl)c3cccnc3c2O)CC1 (centres undefined)	u	2	16	80*	-10	62*	48*
Cc1ccc(-n2nc3c(N4CCC(C(=O)NCCc5ccccc5C)CC4)nnc(C)c3c2C)cc1	18	32	39	98*	3	43*	53*
COc1ccc(NC(=O)Nc2nnc(Cc3ccccc3)s2)cc1	25	0	4	4	3	x	x
NC(=O)[C@H]1CC2(CC(c3cccc(NC(=O)COc4ccc(Cl)cc4)c3)=NO2)CN1C(=O)CC(c1ccccc1)c1ccccc1 (some centres undefined)	28	8	10	54*	5	24	x
C[C@H](CO)N1C[C@H](C)[C@@H](CN(C)Cc2ccc(Oc3ccccc3)cc2)Oc2cc(Br)ccc2S1(=O)=O	6	x	x	x	x	x	x
COc1ccc2[nH]c3c(N4CC(C)OC(C)C4)ncnc3c2c1 (centres undefined)	x	33	6	27	30	x	x
O=[N+]([O-])c1ccc(O)c(/C=N/NC(=S)Nc2ccc(Cl)cc2Cl)c1	15	1	10	78*	-7	48*	41*
Cc1nnc(SCC(=O)c2c(N)n(C3CC3)c(=O)[nH]c2=O)n1-c1ccccc1	-9	-9	7	-11	19	x	x
CC1=NN(c2nc(-c3ccc(C)cc3)cs2)C(=O)C1N=Nc1ccccc1O (centres undefined)	92*	36	11	72*	-72	80*	32
COc1ccc(C(CNc2ccc(S(C)(=O)=O)cc2[N+](=O)[O-])N(C)C)cc1OC (centres undefined)	-16	-9	8	13	3	x	x
Cc1ccc2c(c1)C(=O)C(=O)N2CCCOc1ccccc1C	3	-8	-16	29	-3	x	x
CC(C)N1CCCC(C)(C(=O)Nc2nccc3ccccc23)C1 (centres undefined)	4	x	x	x	x	x	x
Cc1ccc(-c2nnc3c(C(F)(F)F)nc4ccccc4n23)cc1	5	-9	9	54*	-5	15	x
COc1ccc(-c2cc(-c3ccc(C)cc3)n[nH]2)c(O)c1	-52	-7	-84	-116	-184	x	x
CCCC(=O)NC(c1ccco1)c1cc(Cl)c2cccnc2c1O (centres undefined)	43	-6	-31	65*	-76	46*	23
Cc1ccc(CNCc2cc3c(C(C)(C)C)nn(-c4ccccc4)c3[nH]c2=O)cc1	20	2	3	50*	-13	31	x
Cc1ccc(CNS(=O)(=O)/C=C/c2ccc3c(c2)OCO3)cc1	-10	13	-12	-17	-29	x	x
O=C(CSc1ccc(S(=O)(=O)N2CCCC2)cn1)Nc1ccc([N+](=O)[O-])cc1C(F)(F)F	9	8	x	x	x	x	x
SMILES	Shn3 inh set2	Gli-Sufu antag	Jurkat NFkB inh	Mdm2 MdmX PPI	697 NFkB inh	Mdm2-MdmX conf	FLuc counter
Cc1ccn2c(NCc3ccccc3)c(-c3cccc(SC4CCCCC4)c3)nc2c1	-17	3	14	58*	4	-2	x
O=C(NCc1nc2ccccc2[nH]1)C1=C[C@@H](c2ccc(C(F)(F)F)cc2)C[C@@H](OCc2ccc(CO)cc2)O1	4	17	11	27	-11	x	x
O=C(COc1ccc(F)cc1)Nc1nc(-c2cccnc2)cs1	-5	x	x	x	x	x	x
COc1cc(-c2nc(-c3ccc4c(c3)-c3ccccc3S4(=O)=O)c(-c3ccccc3)[nH]2)cc(OC)c1O	0	-1	-6	77*	22	67*	79*
COc1ccc2[nH]c3c(c2c1)CCN1C(=O)C(CC(=O)NC(C)(C)C)C[C@H](C(=O)N(C(C)C)C(C)C)[C@@]31C (some centres undefined)	-3	0	x	20	8	x	x
CC1(C(=O)NS(=O)(=O)c2ccc(Cl)cc2)CCN1C(=O)C1(c2ccc(Cl)cc2)CCC1 (centres undefined)	10	x	x	x	x	x	x
CC(C)=CCc1c2c(c(O)c3c(=O)c4c(oc13)-c1cc(O)c(O)cc1OC4C=C(C)C)C=CC(C)(C)O2 (centres undefined)	x	6	-11	83*	-11	42*	34
COc1ccccc1NS(=O)(=O)c1cccc(NC(=O)Nc2cccc(Cl)c2)c1	23	0	-10	55*	4	49*	46*
CC1(C(=O)Nc2cccnc2)Cc2c(-c3ccc4c(c3)OCO4)ccnc2O1 (centres undefined)	32	x	x	x	x	x	x
C/C(=N\NC(=O)c1nnn(-c2nonc2N)c1CN(C)c1ccccc1)c1cccnc1	1	-11	15	26	0	x	x
CC(=O)Nc1ccc(Nc2c([N+](=O)[O-])c(=O)n(-c3ccccc3)c3ccccc23)cc1	7	19	12	61*	7	13	x
O=C(Nc1ccnn1C1CCN(Cc2c[nH]c3ccccc23)CC1)c1ccccc1	-7	4	4	17	7	x	x
CCOc1ccc(Nc2nnc(SCc3nc4ccccc4c(=O)[nH]3)s2)cc1	25	8	-7	63*	-14	23	x
Cc1ncc([N+](=O)[O-])n1S(=O)(=O)c1cc(Br)ccc1Br	2	-17	-25	-8	-35	x	x
COc1cc(/C=C/C(=O)c2ccc(O)cc2)ccc1OCC#N	32	-13	-8	87*	-30	78*	36
CC(C)CC1NC(=S)N(Cc2ccccc2)C1=O (centres undefined)	9	1	5	87*	-16	82*	53*
COc1ccc(-c2cc(=O)oc3cc(OCC(=O)NCC4CCC(C(=O)O)CC4)ccc23)cc1 (centres undefined)	-1	0	-11	-18	6	x	x
COc1ccccc1NC(=O)c1cc(S(=O)(=O)NC2CCCC2)ccc1F	-2	-11	-3	-1	7	x	x
CN(C)CCNc1ncnc2c1sc1nc(N3CCOCC3)c3c(c12)CC(C)(C)SC3	6	-5	-5	70*	5	45*	75*

Screening results as filed in PubChem.
